From PubChem
An excerpt weighted towards active compounds, which were near 1.7% of everything screened.
LYPLA1 counter: LYPLA1 (human) inhibition in PME1 counter-screen | inhibition, % at 5.9 µM | actives 0.16% (n = 320,000) | recombinant LYPLA1, FP-Rh probe fluorescence polarization | O75608 | AID 2174;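 active = inhibition above the mean of all tested compounds plus 3 SD, set per campaign, cut at about 14% in these data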;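 also: inhibitors block serine hydrolase probe labeling of LYPLA1 so polarization falls; 0% = enzyme with DMSO and 100% = wells lacking LYPLA1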
Target sequence (O75608 whole entry, looked up): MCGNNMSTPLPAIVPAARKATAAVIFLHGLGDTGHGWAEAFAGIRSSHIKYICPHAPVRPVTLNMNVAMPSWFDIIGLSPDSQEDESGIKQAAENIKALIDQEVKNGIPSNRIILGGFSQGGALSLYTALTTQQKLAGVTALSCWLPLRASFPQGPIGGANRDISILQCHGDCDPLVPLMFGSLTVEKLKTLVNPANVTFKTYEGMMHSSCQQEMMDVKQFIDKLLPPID
Hck Nef HTS: human Hck-Nef kinase inhibition; P08631; Recombinant Hck-YEEI plus Nef, Z-Lyte FRET kinase assay; inhibition, % at 20 µM; actives 0.68% (n = 220,000);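 active = Hck-Nef kinase inhibition above about 50%, limit read from the data; inactive = inhibition below that limit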;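 also: 0% = DMSO with Hck plus Nef and 100% = Hck alone without Nef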
Rin1 Abl inh: human Rin1-Abl interaction inhibition; TR-FRET Rin1/Abl binding, biochemical; inhibition, % at 7.35 µM; actives 0.4% (n = 360,000); AID 588664; in the data active = inhibition above about 5%, passing the limit was not always enough
p97 inhibitor: blocks human p97 ATPase activity; inhibition, % at 8 µM; recombinant p97 ATPase, Kinase-Glo ATP luminescence, 3 h; P55072; actives 0.42% (n = 220,000); in the data active = inhibition above about 15%;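 also: 0% = DMSO vehicle and 100% = wells lacking enzyme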
LYPLA2 inh: counter-screen for PME1 inhibitors: inhibitors of human LYPLA2. recombinant LYPLA2, FP-Rh probe fluorescence polarization. inhibition, % at 5.9 µM. O95372. actives 0.38% (n = 320,000);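 active = inhibition above the screen-wide mean plus 3 SD, limit set per campaign, cut at about 26% in these data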;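 also: 0% = LYPLA2 with DMSO and 100% = wells lacking LYPLA2 enzyme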
PREPL inh: human PREPL enzyme inhibition | Q4J6C6 | inhibition, % at 5.96 µM | recombinant PREPL, fluorescence polarization activity-based probe | actives 0.68% (n = 320,000) | AID 2751;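 also: 0% = enzyme with DMSO and 100% = wells lacking enzyme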
PREPL confirm: human PREPL inhibition, confirmation; AID 2803; recombinant PREPL, fluorescence polarization activity probe; actives 67% (n = 2,000); shares compounds with PREPL inh; inhibition, % at 5.96 µM;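 also: 0% = protein with DMSO and 100% = wells lacking protein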
* hit, by the source's call. Rule as the data show it, unless noted: active = inhibition above about 43%; inactive = the rest.

For Cn1c(O)c(N=NC(=O)c2cc(-c3cccs3)nc3ccccc23)c2ccccc21 the results were LYPLA1 counter 4, Hck Nef HTS 14, Rin1 Abl inh -1, p97 inhibitor 0, LYPLA2 inh 2 and PREPL inh 7.
Cn1ccc2cc(-c3ccc4ncnc(NCc5cccs5)c4c3)ccc21 was read as Rin1 Abl inh 0, PREPL inh 50* and PREPL confirm 41.
O=C(NCCCN1CCCC1=O)c1ccc(NS(=O)(=O)c2cccc([N+](=O)[O-])c2)cc1 was read as LYPLA1 counter 2, Rin1 Abl inh -4, LYPLA2 inh 3 and PREPL inh 5.
Screening CC(C)N1CCN(c2ccc(OC[C@H]3CO[C@](Cn4cncn4)(c4ccc(Cl)cc4Cl)O3)cc2)CC1 returned LYPLA1 counter 10, Rin1 Abl inh -5, LYPLA2 inh 8, PREPL inh 57* and PREPL confirm 46*.
`Cc1noc(C)c1COc1ccc(C(=O)N2CCN(c3cccc(Cl)c3)CC2)cc1` gave Rin1 Abl inh 1.
For CN(C)c1nc(N(C)C)c2cnn(C)c2n1 the results were Rin1 Abl inh -1.
Screening CC12CNCC(C)(CN(C(c3ccccc3)c3ccccc3)C1)C2 returned LYPLA1 counter 1, Hck Nef HTS 7, Rin1 Abl inh 0, p97 inhibitor 0, LYPLA2 inh 12, PREPL inh 46* and PREPL confirm 13.
Nc1nn(-c2ccccc2)c(N)c1N=Nc1ccccc1 was read as LYPLA1 counter -5, Hck Nef HTS 3, Rin1 Abl inh -1, p97 inhibitor 0, LYPLA2 inh 0, PREPL inh 51* and PREPL confirm 55*.
For c1ccc(N2CCN(c3nc(-c4ccccn4)nc4ccccc34)CC2)cc1 the results were LYPLA1 counter 3, Hck Nef HTS 0, Rin1 Abl inh 3, p97 inhibitor -3, LYPLA2 inh 2, PREPL inh 83* and PREPL confirm 79*.
O=C(COc1ccc(F)c(Cl)c1)N1CCCCCCC1 was read as LYPLA1 counter -1, Rin1 Abl inh -2, LYPLA2 inh 4 and PREPL inh 5.
Screening CCc1cccc(C)c1NC(=O)C1CCCN1C(=O)NCc1ccccc1 (stereo not given) returned LYPLA1 counter -6, Rin1 Abl inh -2, LYPLA2 inh -10 and PREPL inh -5.
Screening O=C(Cn1c(-c2ccccc2)noc1=O)Nc1ccc(S(=O)(=O)N2CCOCC2)cc1 returned LYPLA1 counter -1, Hck Nef HTS -1, Rin1 Abl inh -3, p97 inhibitor -6, LYPLA2 inh 3 and PREPL inh 2.
`C#CCOCCOCCOCCNc1nc(N2CCN(C(=O)C(Cc3cc4ccccc4[nH]3)n3cc(C(N)C(C)CC)nn3)CC2)nc(N2CCN(C(=O)C(Cc3cc4ccccc4[nH]3)n3cc(C(N)C(C)CC)nn3)CC2)n1` (stereo not given) gave LYPLA1 counter -3, Hck Nef HTS -17, p97 inhibitor 9, LYPLA2 inh 0, PREPL inh 50* and PREPL confirm 62*.
`Cc1ccc(S(=O)(=O)NCC(=O)OCC(=O)N(CCC#N)c2ccccc2)cc1` gave Rin1 Abl inh 0, PREPL inh 47* and PREPL confirm 38.
Screening CCOc1ccc(N2CC(C(=O)Nc3cc(S(=O)(=O)N4CCCCC4)ccc3C)CC2=O)cc1 (stereo not given) returned Rin1 Abl inh -2 and PREPL inh 8.
`O=C(C[C@H]1C/C=C\C[C@@H](Cc2ccc(F)cc2)C(=O)OC[C@@H](Cc2c[nH]c3ccccc23)NC1=O)NCCO` gave Rin1 Abl inh 4, PREPL inh 45* and PREPL confirm 35.
